The values that follow come from PubChem BioAssay (EPA / NIEHS).

The target of experiment [1] is Peroxisome proliferator-activated receptor gamma (Homo sapiens) (UniProt P37231). Nature of the experiment: NVS_NR_hPPARg: NovaScreen (NVS) Nuclear Receptor Binding Assay for human Peroxisome Proliferator-activated Receptor gamma (PPARg) (AID 2283370; active = hit-call score of the fitted dose curve at least 0.9, where 1 is the maximum). The method in brief:
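Chemicals were tested first in duplicate at 25 uM, then in concentration series if active. Binding to cell-free PPARg protein was measured by fluorescence polarization after 2 h, with loss of signal scored against DMSO.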

Experiment [2] can be described thus: CPHEA_Stoker_NIS_Cytotoxicity: Cytotoxicity Assessment for CPHEA's Radioactive Iodide Uptake (RAIU) Assay for Sodium/Iodide Symporter (NIS) Inhibition, Stoker and Laws Labs (AID 2283897; active = hit-call score of the fitted dose curve at least 0.9, where 1 is the maximum). The method in brief:
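hNIS-HEK293T-EPA human kidney cells were exposed for 2 hours at room temperature to test chemicals (0.001–100uM, 0.5% final DMSO) in HEPES-buffered HBSS, pH 7.4. Viability was read as ATP content by luciferase bioluminescence, loss of signal versus DMSO.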

Experiment [3] addresses Nuclear receptor subfamily 1 group I member 2 (Homo sapiens) (UniProt O75469). Kind of experiment: NVS_NR_hPXR: NovaScreen (NVS) Nuclear Receptor Binding Assay for human Pregnane X Receptor (PXR) (AID 2283365; active = hit-call score of the fitted dose curve at least 0.9, where 1 is the maximum;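 also: a drop in FRET signal versus DMSO baseline means the compound binds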). The method in brief: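 Human PXR protein, cell-free; compound added, incubated 2 h, TR-FRET read. Signal decrease vs DMSO = binding. Screened 25 uM duplicate, actives re-run as dilution series.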

For experiment [4], the system named is Thyroperoxidase (TPO), gene 54314. Nature of the experiment: CCTE_Simmons_AUR_rTPO: CCTE's Amplex UltraRed Assay for Thyroperoxidase (TPO) Inhibition, Simmons Lab (AID 2283662; active = hit-call score of the fitted dose curve at least 0.9, where 1 is the maximum;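 also: potency for loss of signal meaning inhibition of peroxidase activity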). The method in brief:
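Rat thyroid microsomal TPO + 25 uM AUR in 200 mM K phosphate; cpd 5 nM–87.5 uM [final], 8 conc, 0.5% DMSO; 300 uM H2O2 starts rxn; 37C dark 30 min; endpoint FI 544/590 nm; n=3.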

In experiment [5] the target is Luciferin 4-monooxygenase (Photinus pyralis) (UniProt P08659). Kind of experiment: CCTE_Simmons_QuantiLum_inhib_2: CCTE's Firefly Luciferase Inhibition Assay, Simmons Lab (AID 2283767; active = hit-call score of the fitted dose curve at least 0.9, where 1 is the maximum;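 as to AC50: potency for inhibitors that lower luciferase luminescence relative to DMSO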). The essentials:
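Eight-point titrations of each chemical, 5 nM–87.5 uM final in 0.5% DMSO, were run in three biological replicates against recombinant luciferase for 30 min at 37C. Bioluminescence signal loss, read on reagent injection, gave the inhibition endpoint.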

Experiment [6] deals with human Dopamine Transporter (DAT), SLC6A3 (gene 6531) (UniProt Q01959). Kind of experiment: NVS_TR_hDAT: NovaScreen (NVS) Transporter Assay for human Dopamine Transporter (DAT) (AID 2283374; active = hit-call score of the fitted dose curve at least 0.9, where 1 is the maximum;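 also: activity means loss of bound radioligand signal relative to DMSO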). The essentials:
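Duplicate single-point screening at 25 uM preceded concentration-series follow-up of actives. Binding was measured by competitive displacement of a radioligand from DAT protein, filter-counted by scintillation 1 h after dosing. Decrease relative to DMSO taken as activity.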

The target in experiment [7] is human Norepinephrine Transporter (NET), SLC6A2 (gene 6530) (UniProt P23975). Kind of experiment: NVS_TR_hNET: NovaScreen (NVS) Transporter Assay for human Norepinephrine Transporter (NET) (AID 2283377; active = hit-call score of the fitted dose curve at least 0.9, where 1 is the maximum;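 also: cell-free membrane protein extracted from CHO cells expressing human NET; displacement of radioligand from human NET seen as loss of scintillation signal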). The essentials: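 Single-concentration duplicate screen at 25 uM, then concentration-response for actives; displacement of specific radioligand from human NET in CHO membrane extracts, filter-based scintillation detection at 1 h relative to DMSO.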

A short description of experiment [8]: CCTE_Shafer_MEA_acute_spike_number: CCTE's Neural Acute Assay for Total Number of Spikes, Shafer Lab (AID 2284008).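 As to AC50: curve fitted for decrease in spike count so AC50 reflects inhibitors.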 The method in brief: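 Read-out is the total spike count over 40 min, expressed as percent change from each well's own pre-treatment baseline and fitted in the loss direction against DMSO. Rat cortical neurons were exposed at 0.03-40 uM on DIV 13 or 15.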

Experiment [9] is described as follows: CCTE_Shafer_MEA_acute_burst_number: CCTE's Neural Acute Assay for Single-Electrode Bursts, Shafer Lab (AID 2284013). The method in brief: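 Primary rat cortical neurons on 16-electrode MEA wells, DIV 13 or 15, exposed to compound (0.03-40 uM; ≥3 wells); 40-min recordings at 37 C before and after treatment. Burst count expressed as percent change from baseline, DMSO as negative control.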

A short description of experiment [10]: CCTE_Shafer_MEA_acute_per_burst_spike_number_mean: CCTE's Neural Acute Assay for Average Number of Spikes Per Burst, Shafer Lab (AID 2284015).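 Also: hits are decreases in mean spikes per burst versus baseline.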 The method in brief:
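Primary rat cortical neurons on 48-well MEA plates, treated on DIV 13 or 15 at 0.03-40 uM. Spontaneous activity recorded 40 min before and 40 min after compound at 37 C; percent change in mean spikes per single-electrode burst per well, fitted in the loss direction versus DMSO.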

A short description of experiment [11]: CCTE_Shafer_MEA_acute_interburst_interval_mean: CCTE's Neural Acute Assay for Mean Interburst Interval, Shafer Lab (AID 2284016).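 Also: percent change of mean interburst interval versus each well's own pre-dose baseline; curves fitted for decrease in interburst interval relative to DMSO.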 The method in brief:
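Primary rat cortical neurons on 16-electrode MEA wells were recorded 40 min at baseline on DIV 13 or 15, then 40 min after compound (0.03-40 uM), at 37 C. Value is percent change in mean interburst interval per well, DMSO as negative control.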

A short description of experiment [12]: CCTE_Shafer_MEA_acute_burst_percentage_mean: CCTE's Neural Acute Assay for Percentage of Spikes in a Burst, Shafer Lab (AID 2284017).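 Also: curve fitted for loss of signal so potency reflects decreased burst percentage.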 The essentials:
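Primary rat cortical neurons on 16-electrode MEA wells; 40 min baseline recorded at DIV 13 or 15, then 40 min after compound (0.03-40 uM) at 37 C. Well-mean fraction of spikes in single-electrode bursts; percent change from baseline, DMSO as negative control.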

Experiment [13] in a line: CCTE_Shafer_MEA_acute_burst_percentage_std: CCTE's Neural Acute Assay for Standard Deviation of Burst Percentage, Shafer Lab (AID 2284018).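 Also: fitted in the negative direction so actives lower burst percentage SD.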 The essentials:
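Value is percent change from baseline in the across-electrode SD of spikes-in-bursts percentage, wells with >/= 10 active electrodes. Acute 40-min exposure to 0.03-40 uM on DIV 13 or 15 rat cortical cultures, recorded at 37 C after 40-min baseline.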

Experiment [14] is described as follows: CCTE_Shafer_MEA_acute_per_network_burst_spike_number_mean: CCTE's Neural Acute Assay for Average Number of Spikes in a Network Burst, Shafer Lab (AID 2284019).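 As to AC50: curve fitted for loss of signal so actives reduce spikes per network burst.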 The essentials:
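Percent change from baseline in mean spikes per network burst, spikes detected at 8x rms noise. Each compound at 0.03-40 uM in at least three wells of rat cortical cultures, recorded 40 min before and 40 min during exposure.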

Experiment [15] in a line: CCTE_Shafer_MEA_acute_per_network_burst_spike_number_std: CCTE's Neural Acute Assay for Standard Deviation of Number of Spikes in a Network Burst, Shafer Lab (AID 2284020).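 Also: fitted for decrease in spike-number SD versus DMSO so actives lower it.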 The method in brief: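 Endpoint: percent change from 40 min baseline in standard deviation of spikes per network burst, after 40 min compound exposure (0.03-40 uM, 37 C). Cortical rat neurons on MEA at DIV 13 or 15; spikes detected at 8x rms noise, 300-5000 Hz band-pass.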

The target of experiment [16] is human Ephrin type-A Receptor 1 (EphA1), EPHA1 (gene 2041) (UniProt P21709). Nature of the experiment: NVS_ENZ_hEphA1: NovaScreen (NVS) Enzymatic Assay for human Ephrin type-A Receptor 1 (EphA1) (AID 2283158; active = hit-call score of the fitted dose curve at least 0.9, where 1 is the maximum;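 also: activity is signal loss versus DMSO meaning EphA1 kinase inhibition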). The method in brief:
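Chemicals first tested in duplicate at 25 uM against recombinant EphA1 with a fluorescent substrate; those passing threshold went to singleton dose-response topping at 50 uM. Activity read 1 h later as mobility-shift fluorescence, loss of signal relative to DMSO.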

The target in experiment [17] is human Phosphoinositide 3-kinase alpha (PI3Ka), PIK3CA (gene 5290) (UniProt P42336). Kind of experiment: NVS_ENZ_hPI3Ka: NovaScreen (NVS) Enzymatic Assay for human Phosphoinositide 3-kinase alpha (PI3Ka) (AID 2283196; active = hit-call score of the fitted dose curve at least 0.9, where 1 is the maximum). The essentials:
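Fluorescence/mobility-shift readout of substrate conversion by recombinant enzyme, 1 h post-dosing. Primary screen in duplicate at 25 uM; actives (e.g. ≥30% inhibition) retested in singleton concentration-response, top concentration 50 uM.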

Experiment [18] addresses rat Thyrotropin Releasing Hormone Receptor (TRH), Trhr (gene 25570) (UniProt Q01717). Kind of experiment: NVS_GPCR_rTRH: NovaScreen (NVS) G Protein-Coupled Receptor Assay for rat Thyrotropin Releasing Hormone Receptor (TRH) (AID 2283329; active = hit-call score of the fitted dose curve at least 0.9, where 1 is the maximum;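 also: hit means lower bound tracer signal versus DMSO baseline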). The method in brief: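 Cell-free radioligand binding on rat forebrain membranes; bound tracer measured by filter-based scintillation counting 4 hours after dosing. Loss of signal versus DMSO baseline indicates displacement; primary screen at 25 uM in duplicate, actives then run in concentration series.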

Experiment [19] deals with human Peroxisome Proliferator-activated Receptor alpha (PPARa), PPARA (gene 5465) (UniProt Q07869). Kind of experiment: NVS_NR_hPPARa: NovaScreen (NVS) Nuclear Receptor Binding Assay for human Peroxisome Proliferator-activated Receptor alpha (PPARa) (AID 2283359; active = hit-call score of the fitted dose curve at least 0.9, where 1 is the maximum;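 also: activity means loss of TR-FRET signal versus DMSO baseline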). The essentials: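 Loss of TR-FRET binding signal relative to DMSO was measured 1 h after chemical addition to extracted receptor protein. Chemicals were first tested in duplicate at 25 uM, and actives were followed up in concentration series.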

Records with an inconclusive call do not appear. Activity calls are given as the source filed them. The calls were made as follows, unless noted: active = hit-call score of the fitted dose curve at least 0.9, where 1 is the maximum; inactive = score below 0.9.

Chain of Peroxisome proliferator-activated receptor gamma (Homo sapiens) (P37231 whole entry, looked up): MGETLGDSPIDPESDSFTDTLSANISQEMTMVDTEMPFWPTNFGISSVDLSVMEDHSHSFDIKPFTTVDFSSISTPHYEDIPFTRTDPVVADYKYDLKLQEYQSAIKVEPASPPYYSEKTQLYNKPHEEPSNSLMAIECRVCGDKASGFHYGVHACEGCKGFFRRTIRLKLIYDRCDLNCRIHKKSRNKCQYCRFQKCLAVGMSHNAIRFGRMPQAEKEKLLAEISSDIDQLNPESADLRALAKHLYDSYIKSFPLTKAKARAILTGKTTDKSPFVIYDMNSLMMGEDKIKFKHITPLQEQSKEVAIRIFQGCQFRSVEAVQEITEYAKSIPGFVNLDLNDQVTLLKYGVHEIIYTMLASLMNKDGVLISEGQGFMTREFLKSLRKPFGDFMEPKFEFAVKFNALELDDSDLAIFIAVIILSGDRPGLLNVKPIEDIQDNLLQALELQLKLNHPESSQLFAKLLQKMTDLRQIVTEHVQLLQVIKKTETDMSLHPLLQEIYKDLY
Chain of human Norepinephrine Transporter (NET), SLC6A2 (gene 6530) (P23975 whole entry, looked up): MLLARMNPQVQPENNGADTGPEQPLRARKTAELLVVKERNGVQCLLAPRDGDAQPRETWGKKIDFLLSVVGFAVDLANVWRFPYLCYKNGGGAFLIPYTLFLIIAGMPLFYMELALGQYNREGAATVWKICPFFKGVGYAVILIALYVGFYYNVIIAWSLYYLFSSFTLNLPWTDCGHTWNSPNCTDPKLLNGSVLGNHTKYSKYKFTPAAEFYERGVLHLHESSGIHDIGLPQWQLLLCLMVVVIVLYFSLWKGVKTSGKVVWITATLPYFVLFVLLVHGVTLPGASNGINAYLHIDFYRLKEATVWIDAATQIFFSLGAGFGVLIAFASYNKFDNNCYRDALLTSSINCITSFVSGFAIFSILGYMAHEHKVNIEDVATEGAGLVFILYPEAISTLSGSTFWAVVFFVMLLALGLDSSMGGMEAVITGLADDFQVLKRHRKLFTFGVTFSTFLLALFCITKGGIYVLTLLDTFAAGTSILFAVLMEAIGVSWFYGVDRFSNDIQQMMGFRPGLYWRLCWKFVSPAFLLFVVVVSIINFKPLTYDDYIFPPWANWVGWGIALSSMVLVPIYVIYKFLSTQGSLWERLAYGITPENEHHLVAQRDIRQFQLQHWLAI
Chain of Luciferin 4-monooxygenase (Photinus pyralis) (P08659 whole entry, looked up): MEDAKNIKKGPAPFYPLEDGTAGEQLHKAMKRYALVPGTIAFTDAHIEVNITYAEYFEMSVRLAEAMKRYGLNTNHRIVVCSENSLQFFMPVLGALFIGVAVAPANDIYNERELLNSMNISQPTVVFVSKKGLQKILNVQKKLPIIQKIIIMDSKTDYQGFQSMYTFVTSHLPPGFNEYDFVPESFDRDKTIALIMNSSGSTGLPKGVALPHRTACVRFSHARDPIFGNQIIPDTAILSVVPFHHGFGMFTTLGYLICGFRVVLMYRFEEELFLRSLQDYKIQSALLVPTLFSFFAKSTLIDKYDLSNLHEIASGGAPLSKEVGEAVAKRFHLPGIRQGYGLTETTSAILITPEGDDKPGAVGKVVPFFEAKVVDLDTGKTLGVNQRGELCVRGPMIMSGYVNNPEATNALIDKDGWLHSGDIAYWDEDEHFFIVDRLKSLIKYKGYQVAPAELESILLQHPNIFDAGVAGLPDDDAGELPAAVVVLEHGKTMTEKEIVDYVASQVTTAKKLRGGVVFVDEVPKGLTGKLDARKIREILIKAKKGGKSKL
Chain of human Phosphoinositide 3-kinase alpha (PI3Ka), PIK3CA (gene 5290) (P42336 whole entry, looked up): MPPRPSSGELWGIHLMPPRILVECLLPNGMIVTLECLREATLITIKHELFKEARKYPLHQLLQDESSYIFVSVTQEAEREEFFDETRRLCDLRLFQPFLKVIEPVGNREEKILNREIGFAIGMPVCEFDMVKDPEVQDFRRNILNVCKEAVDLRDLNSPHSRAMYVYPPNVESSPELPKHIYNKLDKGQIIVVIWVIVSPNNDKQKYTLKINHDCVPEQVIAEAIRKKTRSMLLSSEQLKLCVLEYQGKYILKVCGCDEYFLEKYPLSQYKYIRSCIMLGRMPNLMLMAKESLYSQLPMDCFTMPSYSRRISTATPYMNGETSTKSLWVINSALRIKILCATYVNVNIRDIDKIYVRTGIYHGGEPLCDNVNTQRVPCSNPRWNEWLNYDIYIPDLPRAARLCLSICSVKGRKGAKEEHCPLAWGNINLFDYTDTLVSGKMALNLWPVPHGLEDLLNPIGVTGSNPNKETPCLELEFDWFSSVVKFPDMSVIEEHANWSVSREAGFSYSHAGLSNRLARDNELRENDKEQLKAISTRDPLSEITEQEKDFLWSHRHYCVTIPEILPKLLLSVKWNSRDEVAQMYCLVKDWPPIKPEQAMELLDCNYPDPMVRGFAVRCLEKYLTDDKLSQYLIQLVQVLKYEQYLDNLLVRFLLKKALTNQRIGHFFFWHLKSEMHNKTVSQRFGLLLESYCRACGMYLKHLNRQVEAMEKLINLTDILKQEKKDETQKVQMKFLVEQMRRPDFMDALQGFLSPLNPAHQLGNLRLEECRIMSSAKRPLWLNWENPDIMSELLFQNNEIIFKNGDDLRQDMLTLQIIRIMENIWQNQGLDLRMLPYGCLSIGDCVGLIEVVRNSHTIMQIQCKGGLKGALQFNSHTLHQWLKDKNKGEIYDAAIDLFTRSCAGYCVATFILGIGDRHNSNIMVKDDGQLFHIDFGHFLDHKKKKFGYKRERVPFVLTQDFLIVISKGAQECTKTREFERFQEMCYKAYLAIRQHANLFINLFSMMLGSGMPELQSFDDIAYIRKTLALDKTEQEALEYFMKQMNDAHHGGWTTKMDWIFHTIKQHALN
Chain of human Dopamine Transporter (DAT), SLC6A3 (gene 6531) (Q01959 whole entry, looked up): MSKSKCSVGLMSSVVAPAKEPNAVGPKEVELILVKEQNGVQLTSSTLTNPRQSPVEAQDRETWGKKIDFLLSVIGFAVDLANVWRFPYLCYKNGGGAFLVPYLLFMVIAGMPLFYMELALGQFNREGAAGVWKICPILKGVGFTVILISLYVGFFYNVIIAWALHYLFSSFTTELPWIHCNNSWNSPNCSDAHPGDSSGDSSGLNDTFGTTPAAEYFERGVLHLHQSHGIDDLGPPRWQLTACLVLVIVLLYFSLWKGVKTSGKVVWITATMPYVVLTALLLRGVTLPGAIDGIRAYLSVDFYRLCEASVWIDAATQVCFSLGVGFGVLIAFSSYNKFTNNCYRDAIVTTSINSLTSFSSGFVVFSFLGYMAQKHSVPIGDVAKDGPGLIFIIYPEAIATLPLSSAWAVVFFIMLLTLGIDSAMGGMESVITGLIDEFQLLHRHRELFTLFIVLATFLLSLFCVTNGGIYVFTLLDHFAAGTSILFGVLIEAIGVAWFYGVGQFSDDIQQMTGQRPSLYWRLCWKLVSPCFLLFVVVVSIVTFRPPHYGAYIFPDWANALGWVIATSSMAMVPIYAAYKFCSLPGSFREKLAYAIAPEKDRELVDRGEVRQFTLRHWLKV
Chain of human Ephrin type-A Receptor 1 (EphA1), EPHA1 (gene 2041) (P21709 whole entry, looked up): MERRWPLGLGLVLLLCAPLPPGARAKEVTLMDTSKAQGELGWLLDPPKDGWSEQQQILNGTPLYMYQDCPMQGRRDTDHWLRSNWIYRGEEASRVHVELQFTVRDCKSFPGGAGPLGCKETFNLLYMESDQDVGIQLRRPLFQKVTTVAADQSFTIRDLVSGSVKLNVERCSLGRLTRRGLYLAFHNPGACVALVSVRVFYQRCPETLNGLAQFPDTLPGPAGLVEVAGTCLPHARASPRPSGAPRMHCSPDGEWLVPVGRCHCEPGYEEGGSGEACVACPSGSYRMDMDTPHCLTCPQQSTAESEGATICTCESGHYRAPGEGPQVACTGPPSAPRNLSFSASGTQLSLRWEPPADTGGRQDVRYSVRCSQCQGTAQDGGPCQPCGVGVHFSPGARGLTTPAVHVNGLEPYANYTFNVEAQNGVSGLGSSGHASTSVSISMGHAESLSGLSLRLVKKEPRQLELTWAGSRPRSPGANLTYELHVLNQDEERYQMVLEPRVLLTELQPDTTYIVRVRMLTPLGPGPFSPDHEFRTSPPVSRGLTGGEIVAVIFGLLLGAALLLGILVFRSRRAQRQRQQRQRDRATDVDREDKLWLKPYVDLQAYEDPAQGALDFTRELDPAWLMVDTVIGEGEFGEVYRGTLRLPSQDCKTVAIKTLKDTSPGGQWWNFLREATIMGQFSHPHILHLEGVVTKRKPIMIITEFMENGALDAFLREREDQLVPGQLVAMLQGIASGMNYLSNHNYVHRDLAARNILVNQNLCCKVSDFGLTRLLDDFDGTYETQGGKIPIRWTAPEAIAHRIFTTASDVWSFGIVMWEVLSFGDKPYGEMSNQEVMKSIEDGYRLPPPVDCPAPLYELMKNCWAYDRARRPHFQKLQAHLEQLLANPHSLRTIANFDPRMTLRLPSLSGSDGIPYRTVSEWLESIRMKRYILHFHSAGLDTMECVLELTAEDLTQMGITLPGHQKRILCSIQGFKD
Chain of Nuclear receptor subfamily 1 group I member 2 (Homo sapiens) (O75469 whole entry, looked up): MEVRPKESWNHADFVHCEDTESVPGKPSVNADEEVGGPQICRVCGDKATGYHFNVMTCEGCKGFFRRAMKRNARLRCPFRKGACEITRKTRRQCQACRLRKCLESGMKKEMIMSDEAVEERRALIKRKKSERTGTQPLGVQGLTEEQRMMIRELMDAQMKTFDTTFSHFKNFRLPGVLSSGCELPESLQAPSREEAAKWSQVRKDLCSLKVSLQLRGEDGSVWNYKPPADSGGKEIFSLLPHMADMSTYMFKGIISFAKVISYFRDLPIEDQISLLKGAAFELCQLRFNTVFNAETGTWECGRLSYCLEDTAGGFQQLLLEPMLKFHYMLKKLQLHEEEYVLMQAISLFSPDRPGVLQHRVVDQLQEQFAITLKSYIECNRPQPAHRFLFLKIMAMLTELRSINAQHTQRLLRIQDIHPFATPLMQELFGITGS

Consider `Cc1cccnc1`, for which the compound was classed as inactive in experiment [1] and in experiment [2].
Usually AC50 stands for the concentration giving half of the maximal activity seen. With `Nc1ccc(S(=O)(=O)Nc2cnc3ccccc3n2)cc1`, the call in experiment [3] and in [5] was inactive. Further, in [4], the AC50 was 0.715 µM (active).
As for `CN(C)CCC(c1ccc(Cl)cc1)c1ccccn1` (configuration not stated), the AC50 in experiment [6] is 2.54 µM (active); in [7] it was 7.29 µM (active); in experiment [10], 24.3 µM (active); in experiment [11] it was 23.9 µM (active); in [12], 23.8 µM (active); in experiment [13], 27.1 µM (active). Also, the values for the AC50 in [14] and in experiment [15] were 3.62 µM (active) and 19.5 µM (active), respectively. For the same compound, the compound was called inactive in [8] and in [9].
Turning to `F[B-](F)(F)F`, the call in experiment [1] was inactive.
On to `CCCOCCC`, for which the result in [16] and in experiment [17] was inactive.
Consider `CC1(C)S[C@@H]2[C@H](NC(=O)[C@H](N)c3ccccc3)C(=O)N2[C@H]1C(=O)O`, for which the AC50 in experiment [17] was 12.5 µM (active); in experiment [11] it was 1.61 µM (active); in experiment [12], 0.0814 µM (active). For the same compound, the outcome in experiment [8], in experiment [9], in experiment [10], in experiment [13], in experiment [14] and in experiment [15] was inactive.
For the compound `CN(C)c1ccc(C(c2ccccc2)c2ccc(N(C)C)cc2)cc1`, the AC50 is 31.7 µM (active) in [7] and 10.6 µM (active) in experiment [4]. In addition, the result in experiment [5] was inactive.
For `CCCCCCCCCCCCCCCCCC[N+](C)(C)C`, the AC50 was 3.68 µM (active) in experiment [17], 2.52 µM (active) in experiment [6] and 2.93 µM (active) in experiment [7].
For `Cc1cc(C)c(S(=O)(=O)O)cc1N=Nc1cc(S(=O)(=O)O)c2ccccc2c1O`, the compound was classed as inactive in [18] and in experiment [1]. Besides, the half-maximal activity concentration (AC50) in [4] was 14.5 µM (active); in experiment [5], 2.98 µM (active).
As for `COc1ccccc1OCC(O)CO` (configuration not stated), the outcome in experiment [16] was inactive.
`CC1=NN(c2cc(Cl)c(S(=O)(=O)O)cc2Cl)C(=O)C1N=Nc1ccc(S(=O)(=O)O)cc1` (configuration not stated): in [19], the call was inactive.
`CN(C)Cc1cc(C(C)(C)C)c(O)c(C(C)(C)C)c1`: the concentration at half-maximal activity (AC50) in experiment [8] was 2.98 µM (active); in experiment [12] it was 24.1 µM (active); in experiment [13], 15 µM (active); in experiment [14] it was 0.0516 µM (active); in experiment [15], 0.0258 µM (active). The outcome in [9], in [10] and in experiment [11] was inactive.
